Test systems include DU-145 prostate; K-562 leukemia; MALME-3M melanoma; MDA-MB-231 breast; RXF 393 renal; SF-268 CNS; SF-295 CNS; SF-539 CNS; UACC-257 melanoma; M14 melanoma.
Common to all, as to test: NCI-60 one-dose screen, 48 h (100 = growth as untreated, 0 = no growth, -100 = all killed)
Common to all, as to conditions: 10 µM unless noted

SMILES strings stand for the structures. “And” between values parts separate entries of the source, which are not always exact repeats. Equal values may be shown once. Compounds without any hit were thinned out: in the full panel of roughly 83,000, 20% have a hit.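 Method: cells in 96-well plates; compound added at one concentration; 48 h incubation; percent growth measured; values under 10 scored active.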 Unmarked numbers belong to inactive results. The source made the active and inactive calls.

Turning to `Cc1c(C)c(N)c(C)c(C)c1N`, the growth with DU-145 prostate was 6.41% (active); with K-562 leukemia, 97.8%; in the assay on MALME-3M melanoma, 93.2%; in the assay on MDA-MB-231 breast it was 83.2%; in the assay on RXF 393 renal, 84.1%; with SF-268 CNS, 91.5%. Besides, the growth was 85.4% with SF-295 CNS, 108% with SF-539 CNS, 92.9% in the assay on UACC-257 melanoma and 98.7% in the assay on M14 melanoma.
For the compound `COc1ccn(C)c(=O)c1C#N`, the growth with DU-145 prostate is 106%; with K-562 leukemia, 105%; in the assay with MALME-3M melanoma, 106%; in the assay with MDA-MB-231 breast, 90.7%; with RXF 393 renal, 107%; in the assay with SF-268 CNS, 94.3%. In addition, the results for the growth in the assay on SF-295 CNS, in the assay with UACC-257 melanoma and with M14 melanoma were 101%, 87% and 102%, respectively.
Consider `COc1cc2c(cc1OC)-c1c3c(cc4c1[C@@H](C2)N(C)CC4)OCO3`, for which the growth was 45.3% in the assay on DU-145 prostate; 13.1% with K-562 leukemia; 54.3% in the assay on MALME-3M melanoma; 55.1% in the assay on MDA-MB-231 breast; 35.2% with RXF 393 renal; 50.5% in the assay with SF-268 CNS. The growth with SF-295 CNS was 51.6%; in the assay on SF-539 CNS, 34.1%; in the assay with UACC-257 melanoma it was 35.5%; with M14 melanoma, 54.9%.
For the compound `C/C(=C(\c1ccc(OCCN2CCOCC2)cc1)c1ccc(OC(=O)Cc2ccccc2)cc1)c1ccc(Cl)cc1`, the growth in the assay with DU-145 prostate is 97.8%; in the assay with K-562 leukemia it was 7.15% (active); in the assay with MALME-3M melanoma, 104%; with MDA-MB-231 breast it was 96.8%; with RXF 393 renal it was 89.6%; in the assay on SF-268 CNS, 90.1%. Also, the growth with SF-295 CNS is 98.9%; in the assay on SF-539 CNS, 98.2%; in the assay with UACC-257 melanoma it was 87.5%; in the assay with M14 melanoma, 85.1%.
On to `CC(=O)c1cccc(S(=O)(=O)F)c1`, for which the growth in the assay with DU-145 prostate was 108%; in the assay with K-562 leukemia, 112%; with MALME-3M melanoma it was 98.7%; in the assay on MDA-MB-231 breast, 104%; in the assay with RXF 393 renal it was 98.8%; in the assay on SF-268 CNS, 108%. For the same compound, the growth was 83.1% in the assay on SF-295 CNS, 89.1% in the assay with SF-539 CNS, 99.2% with UACC-257 melanoma and 91.3% in the assay with M14 melanoma.
Regarding `N#CCC(=O)c1ccccc1`, the growth in the assay on DU-145 prostate is 98.5%; in the assay with K-562 leukemia, 84.5%; in the assay on MALME-3M melanoma it was 102%; with MDA-MB-231 breast, 104%; with RXF 393 renal, 108%; in the assay with SF-268 CNS it was 94.1%. Further, the growth is 101% with SF-295 CNS, 111% in the assay on SF-539 CNS and 111% in the assay with M14 melanoma.
On to `COc1ccc2c(c1)C1(C)CCN(C)CC(C1)C2O` (stereo not drawn), for which the growth in the assay on DU-145 prostate is 104%; in the assay on K-562 leukemia, 99.9%; in the assay with MALME-3M melanoma, 93.3%; with MDA-MB-231 breast it was 113%; in the assay on RXF 393 renal, 97%; in the assay on SF-268 CNS it was 100%. Besides, the growth in the assay on SF-539 CNS was 97.2%; in the assay on UACC-257 melanoma, 97%; in the assay on M14 melanoma, 98.1%.
In the case of `CCCCS(=O)(=O)Cl`, the growth in the assay on DU-145 prostate is 113%; in the assay with K-562 leukemia, 107%; in the assay with MALME-3M melanoma, 108%; in the assay with MDA-MB-231 breast, 111%; with RXF 393 renal it was 112%; in the assay on SF-268 CNS, 108%. Besides, the growth with SF-295 CNS is 102%; in the assay with SF-539 CNS it was 99%; in the assay on UACC-257 melanoma it was 110%; with M14 melanoma it was 99.1%.
As for `O=C/C=C/c1ccco1`, the growth was 108% in the assay with DU-145 prostate; 88.8% in the assay with K-562 leukemia; 98.8% in the assay on MALME-3M melanoma; 99.4% in the assay with MDA-MB-231 breast; 119% in the assay with RXF 393 renal; 102% with SF-268 CNS. For the same compound, the values for the growth in the assay with SF-295 CNS, in the assay with SF-539 CNS and with M14 melanoma were 99.9%, 100% and 102%, respectively.
Consider `Cc1ccc(NC2=N[C@]34CC(=O)CC[C@]3(C)[C@H]3CC[C@]5(C)C(=O)CC[C@H]5[C@@H]3C[C@@H]4S2)c(C)c1`, for which the growth with DU-145 prostate is 25.9%; with K-562 leukemia, 5.33% (active); in the assay on MALME-3M melanoma it was 27.3%; in the assay on MDA-MB-231 breast, 26.6%; with RXF 393 renal, 28.8%; with SF-268 CNS, 46.9%. For the same compound, the growth was 63.8% with SF-295 CNS, 8.46% (active) in the assay on SF-539 CNS, 65.6% in the assay with UACC-257 melanoma and 37.9% with M14 melanoma.
With `c1ccc2c(c1)O[As](O[As]1Oc3ccccc3O1)O2`, the growth in the assay with DU-145 prostate is 60.6%; with K-562 leukemia, 5.83% (active); in the assay with MALME-3M melanoma it was -7.18% (active); in the assay with MDA-MB-231 breast it was 62%; in the assay on RXF 393 renal it was 42.4%; in the assay with SF-268 CNS, 19.2%. The growth in the assay on SF-295 CNS is 99.3%; with SF-539 CNS, -32.9% (active); in the assay on M14 melanoma, 52.2%.
In the case of `CCCC(C)SP(=S)(SC(C)CCC)SC(C)CCC` (stereo not drawn), the growth in the assay on DU-145 prostate was 108%; in the assay on K-562 leukemia, 112%; with MALME-3M melanoma it was 87.6%; in the assay with MDA-MB-231 breast, 113%; with RXF 393 renal it was 95.5%; with SF-268 CNS, 104%. In addition, the growth in the assay on SF-295 CNS is 101%; in the assay with SF-539 CNS, 103%; in the assay on M14 melanoma it was 94.4%.
In the case of `O=C1CN2CCC1CC2`, the growth was 103% in the assay with DU-145 prostate; 93.9% with K-562 leukemia; 102% in the assay with MALME-3M melanoma; 108% in the assay with MDA-MB-231 breast; 111% in the assay on RXF 393 renal; 99% with SF-268 CNS. The growth in the assay on SF-295 CNS was 99.9%; with SF-539 CNS, 97.8%; in the assay on UACC-257 melanoma, 109%; in the assay with M14 melanoma, 104%.
In the case of `NC(=O)c1c(Br)c(Br)c(Br)c(Br)c1C(=O)O` (tested in a mixture with another compound), the growth is 112% and 108% in the assay with DU-145 prostate; 80.6% and 79.6% with K-562 leukemia; 102% and 91.1% with MALME-3M melanoma; 87.5% and 94.2% in the assay on MDA-MB-231 breast; 106% and 112% with RXF 393 renal; 97.7% and 100% with SF-268 CNS. Besides, the growth was 97.2% and 98.4% in the assay on SF-539 CNS; 98.7% and 105% in the assay with UACC-257 melanoma; 97.1% and 107% in the assay with M14 melanoma.

The values above are taken from PubChem BioAssay (NCI).
